Data as given in PubChem BioAssay (NCI).
The panel holds about 83,000 compounds, 20% with a hit somewhere; the sample as a whole holds those more often.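 The endpoint reported here, percent growth, reads 100 for growth as untreated, 0 for no net growth and -100 for all cells dead.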 Calls of active or inactive are those of the source. How the source made its calls: active means growth percent below 10; inactive means the rest.

Legend:
Assay in all cases: NCI-60 one-dose screen, 48 h (100 = growth as untreated, 0 = no growth, -100 = all killed)
Settings in all cases: 10 µM unless noted
[1] = test system: SK-MEL-2 melanoma
[2] = test system: EKVX NSCLC
[3] = test system: SN12C renal
[4] = test system: UO-31 renal
[5] = test system: TK-10 renal
[6] = test system: ACHN renal
[7] = test system: A498 renal
[8] = test system: CCRF-CEM leukemia
[9] = test system: MOLT-4 leukemia
[10] = test system: SR leukemia
[11] = test system: RPMI-8226 leukemia
[12] = test system: OVCAR-8 ovarian
[13] = test system: OVCAR-5 ovarian
[14] = test system: OVCAR-4 ovarian
[15] = test system: SK-OV-3 ovarian
[16] = test system: IGROV1 ovarian
[17] = test system: OVCAR-3 ovarian
[18] = test system: HS 578T breast
[19] = test system: NCI/ADR-RES ovarian

Measured: growth

CC(=O)[C@@H]1CC[C@]2(C(=O)n3ccnc3)CC[C@]3(C)[C@H](CC[C@@H]4[C@@]5(C)Cc6c([nH]c7ccccc67)C(C)(C)[C@@H]5CC[C@]43C)[C@@H]12
inactive: [1] 91.2% | [2] 75.2% | [3] 94.2% | [4] 63.6% | [5] 102% | [6] 83.5% | [7] 99% | [8] 99.5% | [9] 74.1% | [10] 77.7% | [11] 72.7% | [12] 90.7% | [13] 105% | [14] 85.2% | [15] 98.3% | [16] 42.6% | [17] 79.5% | [18] 87.1% | [19] 90%

CN(C)C(=O)c1cc2cnc(Nc3ccc(-c4csc5c(=O)cc(N6CCOCC6)oc45)cc3)nc2n1C1CCCC1
active: [1] -58.6% | [2] -19.5% | [3] 4.35% | [4] -5.39% | [5] -10% | [6] 1.06% | [8] -14.4% | [9] -32% | [10] 0.0235% | [11] -46.7% | [12] 2.54% | [13] -9.43% | [15] -28.3% | [16] -7.11% | [17] 2.63% | [18] -8.99% | [19] 0.628%
inactive: [14] 12.4%

Cc1ccc2nc3c(cc2c1)CSc1nnc(-c2ccc[nH]c2=S)n1N3
inactive: [1] 100% | [2] 102% | [3] 92.8% | [4] 64.3% | [5] 105% | [6] 97.4% | [7] 101% | [8] 104% | [9] 91.9% | [10] 83.3% | [11] 99.5% | [12] 100% | [13] 99.5% | [14] 109% | [15] 88.8% | [16] 82.7% | [17] 99.5% | [18] 96.3% | [19] 93.4%

CCCCCCCC(=O)Nc1nc2[nH]c(CN3CCN(Cc4cccc(I)c4)CC3)c(CN3CCN(Cc4cccc(I)c4)CC3)c2c(=O)[nH]1
inactive: [7] 45.5%
active: [1] -34% | [2] -44.5% | [3] -87.3% | [4] -99.9% | [5] -91.9% | [6] -98.9% | [8] 1.17% | [9] -36% | [10] -43.4% | [11] -22.5% | [12] -49.6% | [14] -89.8% | [15] -69.8% | [16] -74% | [17] -95.8% | [18] -40.9% | [19] -51.1%

Cc1ccc(Nc2cc(=S)nc(N)[nH]2)cc1C
inactive: [1] 99.9% | [2] 79% | [3] 92.4% | [4] 81.4% | [5] 144% | [6] 91.2% | [8] 112% | [9] 97.4% | [10] 97.5% | [11] 100% | [12] 97.4% | [13] 100% | [14] 108% | [16] 96% | [17] 115% | [18] 98.6% | [19] 105%

Nc1ccccc1NC(=O)c1ccc(CN2CCC/C(=C\c3cccc(Cl)c3)C2=O)cc1
inactive: [1] 11.1% | [2] 20.4% | [4] 22.6% | [10] 10.4% | [12] 10.2% | [13] 36.7% | [14] 33.7% | [15] 13.1% | [16] 17.8% | [18] 43.1%
active: [3] 5.8% | [5] 4.89% | [6] 5.98% | [7] -11% | [8] 4.02% | [9] 1.63% | [11] -18.7% | [17] 5.7% | [19] 5%

COc1ccc2c(c1)OC13Oc4cc(OC)ccc4C=C1CCCC3=C2
active: [8] 5.97% | [9] -3.56% | [10] 4.94% | [11] -20.6%
inactive: [1] 15.7% | [2] 39.7% | [3] 44.1% | [4] 36.3% | [5] 47% | [6] 25.3% | [7] 69.8% | [12] 47.7% | [13] 47.2% | [14] 55.2% | [15] 60.1% | [16] 41.4% | [18] 45% | [19] 21.6%

C=CCn1c(SCC(=O)Nc2ccc(C(=O)/C=C/c3cc(OC)c(OC)c(OC)c3)cc2)nnc1-c1cc(OC)c(OC)c(OC)c1
active: [8] 1.85% | [10] -5.4% | [11] -32.3% | [17] -21%
inactive: [1] 80.9% | [2] 51.8% | [3] 33.8% | [4] 42% | [5] 87.3% | [6] 37.8% | [7] 55.8% | [9] 12.3% | [12] 28.4% | [13] 95% | [14] 55.2% | [15] 76.5% | [16] 22.2% | [18] 69% | [19] 73%

O=C(Nc1ccc(F)cc1)c1c(NC(=O)C(F)(F)F)sc2c1CCCCC2
active: [1] -26.8% | [2] -2.06% | [3] 2.15% | [4] -0.296% | [6] 1.59% | [7] -57% | [9] 3.21% | [10] 2.35% | [11] -36.8% | [12] 8.06% | [14] 4.42% | [15] -16.8% | [17] 4.39% | [18] -6.84% | [19] 0.19%
inactive: [5] 15.5% | [13] 22.7% | [16] 18.1%

C=C(C)[C@@H]1CC[C@]2(C(=O)O)CC[C@]3(C)[C@H](CC[C@@H]4[C@@]5(C)C[C@@H](CC#Cc6ccc(Br)cc6)C(=O)C(C)(C)[C@@H]5CC[C@]43C)[C@@H]12
active: [1] -12.6% | [3] 4.51% | [7] -4.41%
inactive: [2] 52.1% | [4] 68% | [5] 62% | [6] 65% | [8] 28.9% | [9] 31.9% | [10] 55.2% | [11] 33.4% | [12] 35.6% | [13] 73.8% | [14] 30.3% | [15] 50.5% | [16] 58.6% | [17] 51.4% | [18] 59% | [19] 76.4%

O=C1Nc2ccccc2/C1=N/c1nc(-c2ccc(Cl)cc2)cs1
inactive: [1] 88.2% | [2] 60.2% | [3] 79.1% | [4] 52.2% | [5] 87.9% | [6] 80.2% | [7] 51% | [8] 41% | [9] 25% | [10] 60.1% | [11] 39.3% | [12] 54.6% | [13] 98.9% | [14] 67.7% | [15] 57.8% | [16] 66.7% | [18] 71.6%

Cc1ccccc1C(c1ccccc1)c1ccccc1C
inactive: [1] 101% | [2] 96.3% | [3] 96.8% | [4] 79.2% | [5] 100% | [6] 94.2% | [7] 83.6% | [8] 83.3% | [9] 93.5% | [10] 104% | [11] 89.5% | [12] 89.8% | [13] 85% | [14] 108% | [15] 75.1% | [16] 92.2% | [17] 104% | [18] 106% | [19] 104%

COc1ccc2c(c1)c(CC(=O)NCCOCCOCC(=O)Nc1ccc(OC)c(C(N)=O)c1O)c(C)n2C(=O)c1ccc(Cl)cc1
inactive: [1] 89% | [2] 94.4% | [3] 101% | [4] 74.4% | [5] 100% | [6] 109% | [7] 86.6% | [8] 107% | [9] 74.7% | [10] 90.2% | [11] 96.9% | [12] 90.3% | [14] 93.7% | [15] 109% | [16] 93.9% | [18] 105% | [19] 91.6%

CCCCCCOc1ccc(C(=N)N(CCCC)CCCC)c2ccccc12
active: [1] -85.6% | [2] -75.4% | [3] -86.5% | [4] -93.9% | [5] -92.4% | [6] -92% | [8] -12.8% | [9] -38.4% | [10] -46.9% | [11] -41.2% | [12] -74.6% | [13] -93.8% | [14] -96.4% | [15] -96.4% | [17] -94.2% | [18] -13.9% | [19] -95.3%

O=C1C(=O)c2c(nc3ncccn23)-c2ccccc21
active: [1] -58.9% | [2] -75.8% | [3] -82.3% | [4] -98.4% | [5] -52.4% | [6] -100% | [7] -95.9% | [8] -3.54% | [9] -46.6% | [10] -14.8% | [11] -25.3% | [12] -60.7% | [13] -88.1% | [14] -96.2% | [15] -97.9% | [16] -58.5% | [17] -50.2% | [18] -18.7% | [19] -32.8%

COc1cc(C(=O)/C=C/c2c(C)n([O-])c3ccc(Cl)cc3[n+]2=O)cc(OC)c1OC
active: [8] -30.6% | [9] 6.41% | [10] -5.8% | [11] -35.2% | [16] -30.3%
inactive: [1] 59.6% | [2] 80.9% | [3] 56.3% | [4] 43% | [5] 46.1% | [6] 53.5% | [7] 100% | [12] 23% | [13] 86.6% | [14] 70.7% | [15] 87.3% | [18] 86.3% | [19] 39%
